Bioassay records as filed in PubChem BioAssay.
Most compounds without a hit are left out; they make up all but 12% or so of the library.
G9a inh: qHTS Assay for Inhibitors of Histone Lysine Methyltransferase G9a; G9a H3K9 monomethylation, AlphaScreen, 2 h; Potency, µM (series often up to 102 µM), without a hit: top-dose activity, negative = inhibition, actives largely listed as inhibitors; actives 8.8% (n = 350,000); AID 504332, 2011; further: on the % scale 0 is the no-effect control and ±100 the full control effect; nearly all actives have a fitted effect of over 75% in size
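Step 1: enzyme (final 20 nM) with compound, 15 min RT. Step 2: substrate peptide 500 nM and SAM 20 uM, 2 h RT. Step 3: anti-H3K9me1 antibody and AlphaScreen beads, 10 min, then plate read.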
HP1b chromo inh: HTS for Inhibitors of HP1-beta Chromodomain Interactions with Methylated Histone Tails; Chromobox protein homolog 1 (Homo sapiens), P83916; AlphaScreen HP1-beta / biotin-H3K9me3 peptide binding; Potency, µM (titrated, usually from 114 µM), for inactives: at the top dose activity change, negative = inhibition, most hits filed as inhibitors; actives 0.56% (n = 390,000); further: nearly all actives have a fitted effect of over 70% in size
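HP1-beta protein (50 nM final) preincubated 30 min at room temperature with biotinylated H3(1-18)K9me3 peptide (50 nM) in PBS pH 7.4, 0.01% Tween-20, then compound added for 30 min. AlphaScreen streptavidin donor/nickel chelate acceptor beads (10 ug/mL final), 30 min dark, luminescence read.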
Sfp PPTase inh: qHTS Assay for Inhibitors of Bacillus subtilis Sfp phosphopantetheinyl transferase (PPTase); 4'-phosphopantetheinyl transferase ffp (Bacillus subtilis), Q9F4F7; Biochemical Sfp PPTase activity, qHTS; Potency, µM, for the others: largest response in the series, negative = inhibition, usual class: inhibitors; actives 3.5% (n = 310,000); AID 1490, 2009;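 further: the enzyme is Sfp with the accession as filed and its product quenches rhodamine fluorescence; 0% = enzyme reaction without inhibitor and -100% = no enzyme wells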
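Reaction rates are the 30-min fluorescence difference (ex 525, em 598 nm) in wells containing 15 nM Sfp, 5 uM rhodamine-CoA and 12.5 uM BHQ-2-YbbR at pH 7.6 with 10 mM MgCl2.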
BAZ2B inh: qHTS Assay for Inhibitors of BAZ2B; AlphaScreen BAZ2B-H3K14Ac peptide displacement; Bromodomain adjacent to zinc finger domain protein 2B (Homo sapiens), Q9UIF8; Potency, µM (series often up to 114 µM), for inactives: at the highest dose activity change, negative = inhibition, usual class: inhibitors; AID 504333, 2011; actives 4.4% (n = 360,000); further: on the % scale 0 is the no-effect control and ±100 the full control effect; nearly all actives have a fitted effect of over 60% in size
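Compounds, titrated to a top concentration of 110 uM, were incubated 30 min at room temperature with preformed BAZ2B/acetyl-K14 H3 peptide complex (50 nM each). Proximity signal was measured by AlphaScreen after 20 min with beads.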
L3MBTL1 inh: qHTS Assay for the Inhibitors of L3MBTL1; AlphaScreen L3MBTL1–H3K9me1 peptide binding; Potency, µM (top dose mostly 57.1 µM), inactives show at the highest dose activity, negative = inhibition, actives largely listed as inhibitors; actives 0.66% (n = 230,000); further: on the % scale 0 is the no-effect control and ±100 the full control effect; nearly all actives have a fitted effect of over 60% in size
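Displacement of a biotinylated histone H3(1-15) peptide monomethylated at Lys9 (75 nM) from L3MBTL1 (50 nM) was measured by AlphaScreen after a 30 min room-temperature compound incubation; cefsulodin titration served as intraplate control.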
JMJD2A Tudor inh: qHTS Assay for Inhibitors of JMJD2A-Tudor Domain; AlphaScreen JMJD2A-Tudor / H3K4me3 peptide binding; Potency, µM (highest dose often 114 µM), without a hit: at the highest dose activity change, negative = inhibition, most hits filed as inhibitors; Lysine-specific demethylase 4A (Homo sapiens), O75164; actives 4.4% (n = 390,000); further: on the % scale 0 is the no-effect control and ±100 the full control effect; nearly all actives have a fitted effect of over 50% in size
Target sequence (O75164 whole entry, looked up, the tested form may be a part): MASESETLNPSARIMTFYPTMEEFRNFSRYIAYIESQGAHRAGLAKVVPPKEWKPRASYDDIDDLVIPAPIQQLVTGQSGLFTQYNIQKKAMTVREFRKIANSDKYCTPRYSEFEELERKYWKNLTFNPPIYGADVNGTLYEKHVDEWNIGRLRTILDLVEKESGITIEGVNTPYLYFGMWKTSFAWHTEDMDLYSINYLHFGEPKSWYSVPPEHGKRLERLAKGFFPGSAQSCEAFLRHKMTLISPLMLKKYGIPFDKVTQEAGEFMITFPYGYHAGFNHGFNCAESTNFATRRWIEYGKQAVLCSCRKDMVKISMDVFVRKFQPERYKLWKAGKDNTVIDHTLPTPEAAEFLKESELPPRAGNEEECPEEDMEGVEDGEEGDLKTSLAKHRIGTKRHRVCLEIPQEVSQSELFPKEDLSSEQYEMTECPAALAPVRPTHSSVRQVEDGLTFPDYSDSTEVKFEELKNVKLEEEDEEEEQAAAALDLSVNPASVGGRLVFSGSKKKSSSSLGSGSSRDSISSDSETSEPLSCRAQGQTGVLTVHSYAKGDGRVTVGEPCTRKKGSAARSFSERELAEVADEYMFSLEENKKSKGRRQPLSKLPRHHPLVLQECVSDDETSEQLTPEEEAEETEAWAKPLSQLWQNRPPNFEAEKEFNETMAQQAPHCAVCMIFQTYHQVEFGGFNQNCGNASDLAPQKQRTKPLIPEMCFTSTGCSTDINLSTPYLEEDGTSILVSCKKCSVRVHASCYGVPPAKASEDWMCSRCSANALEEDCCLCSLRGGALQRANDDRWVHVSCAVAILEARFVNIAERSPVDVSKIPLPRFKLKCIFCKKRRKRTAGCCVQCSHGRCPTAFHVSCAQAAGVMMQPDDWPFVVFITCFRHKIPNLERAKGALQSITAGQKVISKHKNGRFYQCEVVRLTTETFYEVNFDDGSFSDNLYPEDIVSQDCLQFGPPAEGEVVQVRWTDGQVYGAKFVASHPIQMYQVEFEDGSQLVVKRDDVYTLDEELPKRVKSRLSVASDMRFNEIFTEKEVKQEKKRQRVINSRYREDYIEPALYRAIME
* = called active by the depositor; ? = inconclusive; / = not tested or not shown; ! = a repeat was not active; [ ] = dose if it differs, or a comment. The call rests on the fitted dose curve; in most records, active means well fitted curve in the direction sought with a large enough effect; inconclusive means small, poorly fitted or top-dose-only effect, or another doubt; inactive means no such curve, though single readings can be large; an effect the other way counts as inactive or inconclusive. Potency means the concentration at half of the fitted maximal effect.

SMILES | G9a inh | HP1b chromo inh | Sfp PPTase inh | BAZ2B inh | L3MBTL1 inh | JMJD2A Tudor inh
COc1nccnc1NS(=O)(=O)c1ccc(NC(=S)NC(=O)c2ccccc2F)cc1 | ? | ? | -23% | ? | -16% | ?
CCOc1ccc(NC(=O)CN2C(=O)/C(=C3\SC(=S)N(C4CCS(=O)(=O)C4)C3=O)c3ccccc32)cc1 (stereo unspecified) | ? | -2% | 56µM* | -31% | / | -11%
O=C(O)c1ccccc1C(=O)NNc1ccc(Cl)cc1Cl | 2.8µM* | 35% | 14% | -28% | 3% | -9%
Cc1ccc([N+](=O)[O-])c(Oc2ncnc3c2oc2ccccc23)c1 | -16%[59 µM] | 26% | / | -3% | / | -12%
COc1cccc(NC(=O)CCc2nc(-c3cc(OC)c(OC)c(OC)c3)no2)c1 | -7%[59 µM] | 2% | / | -6% | / | -25%
Cc1ccc2oc(=O)c3cc(C(=O)NCCCOC(C)C)sc3c2c1 | -40%[59 µM] | 18% | / | -2% | / | -17%
COc1ccccc1-n1ccnc1SCC(=O)NCc1ccco1 | -38% | -31% | 16% | -39% | 16% | 40µM*
C#CCOCCOCCOCCNc1nc(N2CCN(C(=O)CCCCCCCCCCNC(=O)[C@H](CCCCN)n3cc(C)nn3)CC2)nc(N2CCN(C(=O)CCCCCCCCCCNC(=O)[C@H](CCCN=C(N)N)n3cc(C[C@@H](C)CC)nn3)CC2)n1 | -7%[2.33 µM] | ? | / | ? | ? | 56µM*
COc1cccc(C(=O)CN2CCN(S(=O)(=O)c3cccc([N+](=O)[O-])c3)CC2)c1 | 20µM* | 28% | -30% | 2% | 6% | -16%
CCOC(=O)C(=O)NNc1ccc(Cl)cc1 | ? | 32% | 2% | -2% | / | 3%
CCOC(=O)c1csc(-n2nc(C)cc2C(F)(F)F)n1 | -4% | 21% | 9% | 6% | / | 0%
CCOC(=O)c1cc(S(=O)(=O)NCc2ccc(Cl)cc2)[nH]n1 | 7.9µM* | 12%[57 µM] | / | ? | / | -22%
CC(C)=NOc1cc(NC(=O)CCl)cc([N+](=O)[O-])c1 | 56µM* | 42% | -21% | -11% | 0% | -12%
Cc1cc(Cl)ccc1NC(=O)CS(=O)(=O)c1cccc2nsnc12 | 8%[59 µM] | 10%[57 µM] | / | -6% | / | ?
CNC[C@H](CC1CCCCC1)NC[C@H](Cc1ccccc1)NCCC12CC3CC(CC(C3)C1)C2 | 45µM* | 20% | 45µM* | ? | -1% | -36%
O=C(O)C(C(=O)/C=C/c1ccco1)=C1SCCS1 | ? | 71µM* | 28µM* | 50µM* | ? | 56µM*
COc1ccc(C2C3=C(CCCC3=O)Nc3nc(-c4cc(OC)c(OC)c(OC)c4)nn32)cc1OC (stereo unspecified) | 40µM* | 4% | -5% | -8% | -6% | -13%
Nc1ccccc1Nc1cc(-c2cccc(Cl)c2)nn1-c1ccccc1 | 28µM* | ? | 15% | 22µM* | ? | 22µM*
Cc1cc(C(=O)OCC(=O)N2CCCC2)c2ccccc2n1 | -18% | 3% | 7% | 6% | / | -4%
Cc1ccc(Cn2c(CO)cnc2SCC(=O)Nc2ccc(C)c(Cl)c2)cc1 | ? | -22%[57 µM] | / | ? | / | -20%
C#CCOc1c(Cl)cc(/C=C2/C(=O)ON=C2C)cc1OCC | 40µM* | 4% | 79µM* | -36% | / | -13%
Cc1ccc(N(Cc2cccs2)C(=O)COc2ccccc2[N+](=O)[O-])cc1 | -24%[59 µM] | 18% | / | ? | / | -26%
C=CCc1ccc(OCCCCN2CCC(C)CC2)c(OC)c1 | ? | -24% | -16% | ? | 2% | 2.8µM*
CCOC(=O)c1c(-c2ccc(F)cc2)csc1NC(=O)C1CCCO1 (stereo unspecified) | 20µM* | 4% | 22µM* | 8% | 8% | 23%
CCC(=O)c1ccccc1OCCCN1CCC(Cc2ccccc2)CC1 | 40µM* | ? | ? | -34% | / | 35µM*
SMILES | G9a inh | HP1b chromo inh | Sfp PPTase inh | BAZ2B inh | L3MBTL1 inh | JMJD2A Tudor inh
CCc1nc(Oc2cccc(F)c2)c2oc3ccccc3c2n1 | 78%[59 µM] | 162% | / | 231% | / | 137%
CC(C)NC(=O)c1ccc2c(=O)n(Cc3ccco3)c(=S)[nH]c2c1 | 0%[59 µM] | 35% | -16% | 11% | 2% | -2%
COc1ccccc1N1CCN(C(=O)C2CCN(S(=O)(=O)c3cn(C)cn3)CC2)CC1 | -4%[12.7 µM] | 48% | / | 2% | / | 8%
COC(=O)c1ccc2nc(NC(=O)COC(=O)CSc3nc(C)cc(C)n3)sc2c1 | 13µM* | 30% | -17% | ? | 3% | -6%
Fc1ccc(CN2CCN(c3ncnc4scc(-c5ccccc5)c34)CC2)cc1 | 41%[2.33 µM] | 22% | -26% | -10% | / | ?
COCCNC(=O)c1cnn2c1NC(c1ccco1)CC2C(F)(F)F (stereo unspecified) | 11%[59 µM] | 59% | 14% | -8% | 3% | -9%[57.1 µM]
COc1cc(OC)c(NC(=O)C(c2ccccc2)N2Cc3ccccc3C2=O)cc1Cl (stereo unspecified) | ? | 8% | / | ? | / | -33%
O=S(=O)(NCCNC/C=C/c1ccc(Br)cc1)c1cccc2cnccc12 | 50µM*! | / | -6% | / | / | /
NC(N)=Nc1nc2ccccc2o1 | ? | 20%[57 µM] | -8% | 3% | 4% | 13µM*
NC(=O)NC(=O)Nc1ccccc1Cl | 1%[2.33 µM] | 65% | -1% | 3% | 0% | -7%[57.1 µM]
O=C(Nc1ccccc1F)c1coc(=O)c(Br)c1 | 10%[59 µM] | 5% | 1% | ? | / | ?
Cc1ccccc1OCCSc1nc2ccc(NC(=O)c3cccc(F)c3)cc2s1 | 66%[59 µM] | 79% | / | 11% | / | 10%
COc1cccc(NC(=O)CSc2nc3ccc(NC(=O)c4ccco4)cc3s2)c1 | 3%[59 µM] | 93% | / | -4% | / | -8%
CCN(CC)CCCNC(=O)C1CCN(S(=O)(=O)CC)CC1 | -4%[59 µM] | 12% | / | 6% | / | -14%
C/C(CCN1CCCCc2nc(C)c(C)cc21)=N\O[C@@H](C)CN1CCCc2nc(C)c(C)cc21 | / | / | 19% | / | / | /
O=C(N/N=C/c1ccc(Cl)cc1Cl)c1cccc(F)c1 | 48%[12.7 µM] | 11% | 20µM* | 6% | -2% | -2%
CC(CC(=O)NCc1ccc(Cl)cc1)CC1=NS(=O)(=O)c2ccccc2N1 (stereo unspecified) | -1%[59 µM] | -6% | / | -1% | / | -17%
